Experimental findings from PubChem BioAssay (EPA / NIEHS) are described below.

Usually AC50 stands for the concentration at which the activity in the assay is half-maximal.

Each structure is given as a SMILES string. Records with an inconclusive call do not appear. Active and inactive are the calls of the source. Rule for the calls: active = hit-call score of the fitted dose curve at least 0.9, where 1 is the maximum; inconclusive = response in the unintended direction; inactive = score below 0.9.

In assay [1] the test system is Sodium/Iodide Symporter (NIS), SLC5A5 (gene 6528). Nature of the assay: CPHEA_Stoker_NIS_Inhibition_RAIU: CPHEA's Radioactive Iodide Uptake (RAIU) Assay for Sodium/Iodide Symporter (NIS) Inhibition, Stoker and Laws Labs (AID 2283841). Put shortly: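 Iodide uptake through human NIS is measured in an engineered HEK293T line. Cells take up 125I (329pM final) for 2 hours at room temperature alongside chemicals at 0.001–100uM. Retained radioactivity is counted, and the signal is expressed against DMSO controls.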

A short description of assay [2]: CPHEA_Stoker_NIS_Cytotoxicity: Cytotoxicity Assessment for CPHEA's Radioactive Iodide Uptake (RAIU) Assay for Sodium/Iodide Symporter (NIS) Inhibition, Stoker and Laws Labs (AID 2283897).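 For AC50: active means loss of ATP signal versus DMSO meaning cytotoxicity.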 Put shortly: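 ATP luminescence (Cell Titer Glo) measured viability, with loss of signal normalized to DMSO controls. Cells: hNIS-HEK293T-EPA, seeded 40 hours prior. Dosing: 0.001–100uM, 2 hours, room temperature, uptake buffer pH 7.4.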

In the case of `Clc1ccc(COC(Cn2ccnc2)c2ccc(Cl)cc2Cl)cc1` (stereo unspecified), the AC50 is 11.7 µM (active) in assay [1] and 72.6 µM (active) in assay [2].

With `CC(C)(c1ccccc1)c1ccc(O)c(C(C)(C)c2ccccc2)c1`, the outcome in assay [1] and in assay [2] was inactive.

Consider `CCOP(=S)(OCC)Oc1nc(Cl)c(Cl)cc1Cl`, for which the result in assay [1] and in assay [2] was inactive.
